Test results from PubChem BioAssay (EPA / NIEHS).
Inconclusive results are not listed. Activity calls are given as the source filed them. Rule for the calls: active = hit-call score of the fitted dose curve at least 0.9, where 1 is the maximum; inconclusive = response in the unintended direction; inactive = score below 0.9.

target: human Sirtuin 3 (SIRT3), SIRT3 (gene 23410) (UniProt Q9NTG7); assay: NVS_ENZ_hSIRT3: NovaScreen (NVS) Enzymatic Assay for human Sirtuin 3 (SIRT3) (AID 2283222)
How it was run: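 Cell-free enzyme assay with recombinant protein and fluorescent substrate, product separated by electrophoretic mobility shift; read 1 hour after dosing. Screened in duplicate at 25 uM, then singleton concentration-response up to 50 uM; loss of signal versus DMSO.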

human Sirtuin 3 (SIRT3), SIRT3 (gene 23410), sequence (Q9NTG7 whole entry, looked up): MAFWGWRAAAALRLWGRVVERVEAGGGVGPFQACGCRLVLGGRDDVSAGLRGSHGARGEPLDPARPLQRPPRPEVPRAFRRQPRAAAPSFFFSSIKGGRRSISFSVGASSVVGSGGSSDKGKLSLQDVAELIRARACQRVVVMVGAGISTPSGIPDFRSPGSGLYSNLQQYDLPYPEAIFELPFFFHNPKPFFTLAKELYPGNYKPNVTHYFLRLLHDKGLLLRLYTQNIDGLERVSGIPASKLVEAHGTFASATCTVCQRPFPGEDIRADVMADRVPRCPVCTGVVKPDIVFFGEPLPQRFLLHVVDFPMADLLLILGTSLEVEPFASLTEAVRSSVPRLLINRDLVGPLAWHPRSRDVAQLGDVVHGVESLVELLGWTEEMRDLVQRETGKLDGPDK

Row | SMILES | outcome
1 | Cc1occc1C(=O)Nc1ccc(C(=O)N2CCC(F)(F)/C(=C\C(=O)N3CCC(N4CCCCC4)CC3)c3ccccc32)cc1 | inactive
2 | Cc1oc2c(NC(=O)c3c(Cl)cccc3Cl)cccc2c1C(C)(C)O | inactive
3 | O=C(Nc1ccc(Cl)cc1)Nc1ccc(Cl)c(Cl)c1 | inactive
4 | O=C1O[C@H]([C@@H](O)CO)C(O)=C1O | inactive

target: rabbit Imidazoline 2 Central (I2C), CKB (gene 100009085) (UniProt P00567); assay: NVS_ENZ_rabI2C: NovaScreen (NVS) Enzymatic Assay for rabbit Imidazoline 2 Central (I2C) (AID 2283228)
How it was run: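 Rabbit brain membranes, cell-free; readout by filter-based scintillation counting 1.5 hours after dosing, loss of signal vs DMSO. Initial duplicate test at 25 uM, then concentration-response with 50 uM top concentration.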

rabbit Imidazoline 2 Central (I2C), CKB (gene 100009085), sequence (P00567 whole entry, looked up): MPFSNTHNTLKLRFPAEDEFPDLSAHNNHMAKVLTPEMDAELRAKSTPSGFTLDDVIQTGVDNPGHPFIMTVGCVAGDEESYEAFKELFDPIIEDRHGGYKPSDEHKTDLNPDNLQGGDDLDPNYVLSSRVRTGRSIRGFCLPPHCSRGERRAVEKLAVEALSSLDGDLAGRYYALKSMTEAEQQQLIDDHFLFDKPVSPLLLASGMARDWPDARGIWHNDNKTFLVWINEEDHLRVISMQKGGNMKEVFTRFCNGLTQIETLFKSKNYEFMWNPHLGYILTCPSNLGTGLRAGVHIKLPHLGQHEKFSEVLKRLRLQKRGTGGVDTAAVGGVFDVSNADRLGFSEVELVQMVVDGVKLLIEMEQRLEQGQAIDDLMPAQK

Row | SMILES | outcome | AC50
5 | Cc1oc2c(NC(=O)c3c(Cl)cccc3Cl)cccc2c1C(C)(C)O | inactive | –
6 | CN(C)c1ccc(C(=C2C=CC(=[N+](C)C)C=C2)c2ccc(N(C)C)cc2)cc1 | inactive | –
7 | CCCC(=O)OCCC(C)C | inactive | –
8 | CCCCCCCCCCCC[N+](C)(C)C | – | 2.13 µM (active)
9 | COc1cccc([C@H](O)C2CCN(CCc3ccc(F)cc3)CC2)c1OC | – | 12.7 µM (active)
10 | NCc1cccc(C2CCN(C(=O)c3ccc(C#Cc4ccccc4F)o3)CC2)c1 | – | 7.1 µM (active)

target: human Vascular Endothelial Growth Factor Receptor 2 (VEGFR2), KDR (gene 3791) (UniProt P35968); assay: NVS_ENZ_hVEGFR2: NovaScreen (NVS) Enzymatic Assay for human Vascular Endothelial Growth Factor Receptor 2 (VEGFR2) (AID 2283230)
How it was run: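 Cell-free recombinant VEGFR2 kinase, fluorescent substrate with electrophoretic mobility-shift separation; read 1 h after dosing. Screened at 25 uM in duplicate, hits to concentration-response up to 50 uM; loss-of-signal versus DMSO.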

human Vascular Endothelial Growth Factor Receptor 2 (VEGFR2), KDR (gene 3791), sequence (P35968 whole entry, looked up): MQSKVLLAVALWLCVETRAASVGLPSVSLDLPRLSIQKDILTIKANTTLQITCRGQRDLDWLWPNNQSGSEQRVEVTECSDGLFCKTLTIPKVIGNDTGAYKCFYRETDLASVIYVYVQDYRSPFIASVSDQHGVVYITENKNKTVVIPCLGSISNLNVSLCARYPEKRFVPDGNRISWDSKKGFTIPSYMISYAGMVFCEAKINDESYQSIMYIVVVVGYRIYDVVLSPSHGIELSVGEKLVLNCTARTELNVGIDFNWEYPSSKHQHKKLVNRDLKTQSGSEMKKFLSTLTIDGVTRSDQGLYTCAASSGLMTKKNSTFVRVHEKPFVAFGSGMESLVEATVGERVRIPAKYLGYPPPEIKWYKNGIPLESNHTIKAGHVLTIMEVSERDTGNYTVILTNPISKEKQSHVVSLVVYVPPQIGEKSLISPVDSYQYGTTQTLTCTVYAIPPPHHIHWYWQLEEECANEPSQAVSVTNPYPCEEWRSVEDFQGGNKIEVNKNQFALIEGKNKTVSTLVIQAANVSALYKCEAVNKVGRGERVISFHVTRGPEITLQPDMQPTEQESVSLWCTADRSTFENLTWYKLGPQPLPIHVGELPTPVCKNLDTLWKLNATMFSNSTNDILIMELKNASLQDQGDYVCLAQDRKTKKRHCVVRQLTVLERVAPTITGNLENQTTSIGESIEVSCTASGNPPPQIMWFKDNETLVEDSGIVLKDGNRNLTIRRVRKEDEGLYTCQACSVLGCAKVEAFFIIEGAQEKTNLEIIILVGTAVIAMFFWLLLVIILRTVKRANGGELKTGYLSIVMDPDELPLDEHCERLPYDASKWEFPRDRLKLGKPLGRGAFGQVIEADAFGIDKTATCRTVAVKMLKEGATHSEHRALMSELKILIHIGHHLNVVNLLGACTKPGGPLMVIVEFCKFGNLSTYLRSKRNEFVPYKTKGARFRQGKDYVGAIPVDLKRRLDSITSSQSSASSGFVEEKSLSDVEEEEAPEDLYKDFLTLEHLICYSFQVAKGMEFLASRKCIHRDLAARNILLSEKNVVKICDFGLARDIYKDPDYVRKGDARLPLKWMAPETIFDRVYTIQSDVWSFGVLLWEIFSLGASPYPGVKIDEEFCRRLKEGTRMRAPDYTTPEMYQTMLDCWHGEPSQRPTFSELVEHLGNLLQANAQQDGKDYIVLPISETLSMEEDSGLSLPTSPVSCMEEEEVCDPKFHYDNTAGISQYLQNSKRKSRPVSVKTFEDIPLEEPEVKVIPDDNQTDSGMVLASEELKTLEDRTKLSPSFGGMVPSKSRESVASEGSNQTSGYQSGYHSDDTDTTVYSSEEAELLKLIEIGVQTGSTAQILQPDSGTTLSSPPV

Row | SMILES | AC50 | outcome
11 | CN(C)c1ccc(C(=C2C=CC(=[N+](C)C)C=C2)c2ccc(N(C)C)cc2)cc1 | 0.572 µM (active) | –
12 | O=C(Nc1ccc(Cl)cc1)Nc1ccc(Cl)c(Cl)c1 | – | inactive
13 | CN(C)C(=O)C1(N2CCCCC2)CCN(CC[C@@]2(c3ccc(Cl)c(Cl)c3)CN(C(=O)c3ccccc3)CCO2)CC1 | – | inactive
14 | CC(C)(C)c1cc(/C=C2\SC(N)=NC2=O)cc(C(C)(C)C)c1O | – | inactive
15 | CCCCCCCCCCCO | – | inactive
16 | CCN(Cc1cccnc1)C(=O)c1cccc(Cl)c1[C@]1(C)C(=O)N(Cc2ccc(OC)cc2OC)c2ccc(Cl)cc21 | – | inactive
17 | CCCCOC(=O)c1ccc(O)cc1 | – | inactive
18 | CCCCCCCCCCCCO | – | inactive

target: sheep Cyclooxygenase-2 (Cox2), PTGS2 (gene 443460) (UniProt P79208); assay: NVS_ENZ_oCOX2: NovaScreen (NVS) Enzymatic Assay for sheep Cyclooxygenase-2 (Cox2) (AID 2283231)
How it was run: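 Enzyme from ovine placenta, cell-free; colorimetric absorbance read 0.66 hour after dosing, loss of signal vs DMSO. Screened in duplicate at 25 uM, then concentration-response up to 50 uM.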

sheep Cyclooxygenase-2 (Cox2), PTGS2 (gene 443460), sequence (P79208 whole entry, looked up): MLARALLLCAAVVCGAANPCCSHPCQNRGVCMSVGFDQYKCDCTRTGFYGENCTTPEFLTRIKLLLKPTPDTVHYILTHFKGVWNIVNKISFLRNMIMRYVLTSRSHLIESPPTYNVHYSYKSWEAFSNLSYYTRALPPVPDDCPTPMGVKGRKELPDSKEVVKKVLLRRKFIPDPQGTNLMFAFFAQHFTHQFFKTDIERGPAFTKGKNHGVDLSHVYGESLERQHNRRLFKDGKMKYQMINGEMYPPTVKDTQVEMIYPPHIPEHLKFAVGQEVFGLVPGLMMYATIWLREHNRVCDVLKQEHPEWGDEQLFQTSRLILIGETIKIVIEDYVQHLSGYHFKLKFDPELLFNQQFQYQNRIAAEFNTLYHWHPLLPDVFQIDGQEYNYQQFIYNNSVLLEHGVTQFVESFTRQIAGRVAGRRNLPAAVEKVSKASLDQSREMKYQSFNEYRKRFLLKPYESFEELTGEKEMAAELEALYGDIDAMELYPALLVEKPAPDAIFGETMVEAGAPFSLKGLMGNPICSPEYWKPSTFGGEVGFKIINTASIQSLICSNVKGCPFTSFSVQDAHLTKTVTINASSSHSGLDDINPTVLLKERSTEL

Row | SMILES | outcome | AC50
19 | CC1=CC(=O)/C(=C(/C)O)C(=O)O1 | inactive | –
20 | CCCCCCCCOC(=O)c1cc(O)c(O)c(O)c1 | – | 18.3 µM (active)
21 | O=CCCCC=O | – | 15.4 µM (active)
22 | CO[C@H]1/C=C/O[C@@]2(C)Oc3c(C)c(O)c4c(O)c(c(/C=N/N5CCN(C)CC5)c(O)c4c3C2=O)NC(=O)/C(C)=C\C=C\[C@H](C)[C@H](O)[C@@H](C)[C@@H](O)[C@@H](C)[C@H](OC(C)=O)[C@@H]1C | – | 7.74 µM (active)
23 | CCCOC(=O)c1cc(O)c(O)c(O)c1 | – | 14.8 µM (active)
24 | CCCCOC(=O)c1ccc(O)cc1 | – | 7.62 µM (active)
